Results: PubChem BioAssay AID593 (National Center for Advancing Translational Sciences (NCATS), 2007)
In all, about 59,000 compounds went through this assay and about 540 (0.92%) were called active. About 33% were inconclusive and are not listed. No stated cut-off is given here; in the data, active means max fluorescein-equivalent concentration above about 10 nM; inconclusive means between about 1.1 nM and that limit; inactive means weaker than that. This excerpt belongs to a sample that is enriched for actives.

assay: qHTS Assay for Spectroscopic Profiling in Fluorescein Spectral Region; conditions: Compound autofluorescence, 480/540 nm; max fluorescein-equivalent concentration: stronger effect = higher value; outcome: fluorescein-equivalent
Text: NIH Molecular Libraries Screening Centers Network [MLSCN]
NIH Chemical Genomics Center [NCGC]
Occasionally, the artifactual effect may originate from the compound's own spectral or other biophysical properties which generally tend to track its assay concentration. Pre-screening/profiling the library with respect to the compounds' spectral properties should help one exclude false positives early on. While the most informative fluorescent profiling data set is obtained by performing a full excitation and emission scan of each well by using a monochromator-based plate reader, such an approach is practical only on a very limited scale as scanning each well requires long time. An alternative approach, applied here, is to perform plate reader scans using selected excitation and emission wavelength pairs to generate a multidimensional relational database that correlates compound concentration and the respective relative fluorescence intensity at a given wavelength set. A standard curve of fluorescein present on each plate as six-point concentration series, was used to compute a normalized fluorescence response, termed dye-equivalent concentration, for each compound at each concentration.
NCGC Assay Protocol Summary:
100 mM Tris buffer, pH 8.0
The wells in columns 1 through 4 of a Kalypsys polypropylene 1536-well compound plate were filled with standard solutions of fluorophore corresponding to the spectral region of interest. Solutions of Fluorescein were placed in the following wells: Q1, R1: 3 mM, Q2, R2: 300 uM, Q3, R3: 30 uM, Q4, R4: zero (DMSO), S1, T1: 3 uM, S2, T2: 900 nM, S3, T3: 300 nM, S4, T4: zero (DMSO).
Six uL of buffer were dispensed to 1536-well Greiner black plates. Compounds and dye standards (23 nL) were transferred via Kalypsys PinTool. The plates were incubated for 15 min at room temperature, and then read on ViewLux (Perkin-Elmer) High-throughput CCD imager using 480 nm and 540 nm excitation and emission filter set.
Keywords: NIH Roadmap, MLSCN, MLI, MLSMR, qHTS, NCGC, Fluorescein, Fluorescent Profiling.

| SMILES | max fluorescein-equivalent concentration |
| --- | --- |
| O=c1[nH]nc(Cc2ccccn2)c2ccccc12 | inactive |
| O=CN1CCN(C2CC(=O)N(c3ccc4c(c3)OCO4)C2=O)CC1 (stereo unspecified) | inactive |
| CC(=O)N1CCN(c2ccc(NCc3ccc(C(C)C)cc3)cc2)CC1 | inactive |
| O=S(=O)(NCCOc1cccc2cccnc12)c1ccc(F)cc1 | inactive |
| CCOC(=O)C1C(=O)NC(N2CCN(c3ccccc3)CC2)=NC1c1ccco1 (stereo unspecified) | inactive |
| COCCn1c(=O)c(CCc2ccccc2)nc2cnc(N3CCNCC3)nc21 | inactive |
| Cc1ccc(-c2noc(CN3CCN(Cc4ccccc4)CC3)n2)cc1 | inactive |
| CN(C)CCSS(=O)(=O)O | inactive |
| CCNc1ncc2ncc(=O)n(Cc3cccc(OC)c3)c2n1 | inactive |
| CCN(CC(=O)NCc1cccs1)c1nnnn1-c1ccccc1 | inactive |
| CCOC(=O)C1(Cc2ccc(O)cc2)NC(c2ccccc2F)C2C(=O)N(C)C(=O)C21 (stereo unspecified) | inactive |
| CCCn1c(O)c(CN2CCCC(C)C2)c(C)c(C#N)c1=O (stereo unspecified) | 65 nM (active) |
| CCCCCCn1c(CN2CCCC(C)C2)nc2c1c(=O)n(C)c(=O)n2C (stereo unspecified) | inactive |
| Cc1cc(C)c2cc(CN(Cc3cccs3)Cc3nnnn3CC3CCCO3)c(=O)[nH]c2c1 (stereo unspecified) | inactive |
| CCOC(=O)c1cc2ccccc2nc1C | inactive |
| COc1ccc2oc(=O)c(C(=O)N3CCCc4ccccc43)cc2c1 | inactive |

| SMILES | max fluorescein-equivalent concentration |
| --- | --- |
| CCn1c(=N)c(S(=O)(=O)c2ccc(F)cc2)cc2c(=O)n3ccccc3nc21 | 29 nM (active) |
| Cc1cccn2c(=O)c3cc(C#N)c(=NC(=O)c4cccnc4)n(CC4CCCO4)c3nc12 (stereo unspecified) | 18 nM (active) |
| COCCn1nnnc1C(c1ccccc1Cl)N1CCN(c2ccccc2OC)CC1 (stereo unspecified) | inactive |
| CC(C)NC(=O)N1CC[C@@]2(CCCN(C(=O)c3cccc(F)c3)C2)C1 | 780 nM (active) |
| CCOC(=O)c1cc2n(c1N)-c1ccccc1C2=O | 780 nM (active) |
| CCn1c(=N)c(C(=O)NCCCOC)cc2c(=O)n3cccc(C)c3nc21 | inactive |
| O=C(NCc1ccco1)c1sc2cccc(F)c2c1Cl | inactive |
| Cc1ccc2nc(CC(=O)c3ccc4ccccc4c3)c(=O)[nH]c2c1 | inactive |
| Cc1ccc(C(=O)NCC(=O)O)cc1S(=O)(=O)N1CCCCC1 | inactive |
| CCc1cccc(C)c1NC(=O)CSc1nnc(-c2ccco2)n1N | inactive |
| O=C(c1ccco1)N1CCC2(CC1)CN(c1ncccn1)C2 | inactive |
| CC(=NC1CCN(Cc2ccccc2)CC1)c1c(O)[nH]c(=O)[nH]c1=O | inactive |
| COc1ccc(-c2cc(C(F)(F)F)nc(SCCC(=O)NCc3ccco3)n2)cc1 | inactive |
| COc1ccccc1NC(=O)CSc1nc2sc(C)c(C)c2c(=O)n1Cc1ccco1 | inactive |
| CSCCC(Nc1nc2ccccc2s1)C(=O)O (stereo unspecified) | inactive |
